Molecules are shown by their SMILES. About 7,000 (2%) of roughly 350,000 compounds were called active. The full list was thinned out, with actives kept by preference. A number with no mark means an inactive call. Rule as the data show it: active = activation above about 40%; inconclusive = no clear call, values can overlap the other calls; inactive = below that.

A short description of the assay: Bmi1 luciferase reporter increase in mESCs, primary screen, esBAF inhibitor project, mouse ES cells, Bmi1 luciferase knock-in, single point (AID 602393).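 Also: 0% = median of the plate's neutral control wells and 100% = double that signal; a rise in the Bmi1 reporter signal indicates esBAF inhibition.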 The note with it: 24 h, at 12.5 µM, hits give high values.
In the case of `COc1ccc2c(c1)NP(=S)(c1ccccc1)N2` (stereo not given), the reporter increase is 43.7% (active).

As for `COC(=O)C1=C(c2ccc(OCc3ccccc3)cc2)C[C@@H]2CC[C@H]1N2C(=O)NCc1cccc(F)c1`, the reporter increase is 3.43%.

Regarding `CN(C)C(=O)Oc1ccc(NC(=O)N2CCOCC2)cc1`, the reporter increase was -0.475%.

On to `O=P(OC1=CCCCC1)(c1ccccc1)c1ccccc1`, for which the reporter increase is -0.107%.

As to `CN(C)C(=O)Oc1ccc2c(c1)O/C(=C\c1ccccc1)C2=O`, the reporter increase was 46.6% (active).

Turning to `O=C(O)[C@H]1[C@H](CO)[C@H]2Cn3c(ccc(-c4ccccc4F)c3=O)[C@@H]1N2C(=O)c1cccnc1`, the reporter increase is -1.7%.

Regarding `Cc1cc(C)c2c(c1)NP(=S)(c1ccccc1)N2` (stereo not given), the reporter increase is 7.37%.

On to `CSCCC(c1nnnn1C(C)(C)C)N1CCC(n2c(=O)[nH]c3ccccc32)CC1` (stereo not given), for which the reporter increase is -9.76%.

`CN1CCN(C(=O)COc2ccc(C(C)(C)C)cc2Br)CC1`: the reporter increase was 1.71%.

As to `N#Cc1cccc(-c2ccc([C@H]3[C@@H](CO)N4CCCCN(C(=O)Cc5cccnc5)C[C@@H]34)cc2)c1`, the reporter increase is 0.128%.

For `C[C@H](CO)N1C[C@H](C)[C@H](CN(C)C(=O)Oc2ccc3ccccc3c2)OCc2cnnn2CCCC1=O`, the reporter increase was 2.57%.

On to `S=C(NCCc1ccccc1)N1Cc2cc(N3CCOCC3)ccc2-n2nncc2C1`, for which the reporter increase was 0.039%.

For the compound `CC(C)(C)c1ccc(OC(=O)N2CCCCC2)cc1`, the reporter increase is 91.1% (active).

Consider `O=C(NC1CCCCC1)N1Cc2cc(N3CCCCC3)ccc2-n2nncc2C1`, for which the reporter increase is 5.49%.

With `COC(=O)[C@H]1[C@H](CO)[C@H]2Cn3c(cccc3=O)[C@H]2N1CC1CC1`, the reporter increase was 0.469%.

These data come from PubChem BioAssay AID602393 (Broad Institute, 2012).
